The nature of test [1]: Validation screen for small molecules that induce genotoxicity in human embryonic kidney (HEK293T) cells expressing luciferase-tagged ELG1 (AID 493106). Further: 0% is about no effect. The procedure, abridged: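 ELG1-luciferase reporter readout (ONE-Glo, 30 min, room temperature) after 16 hr compound treatment at 37 °C of HEK293T cells at 2,000 per well. Rising luminescence flags genotoxic stress.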
Test [2] has as its target ATPase family AAA domain-containing protein 5 (Homo sapiens) (UniProt Q96QE3). Description: Validation screen for small molecules that inhibit ELG1-dependent DNA repair in human embryonic kidney (HEK293T) cells expressing luciferase-tagged ELG1 (AID 493107).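 Further: series mostly up to about 46 µM; on the % scale 0 is the no-effect control and ±100 the full control effect; inhibitors lower the ELG1-luciferase luminescence signal; nearly all actives have a fitted effect of over 70% in size.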 The procedure, abridged: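 Luciferase read-out, ONE-Glo, 30 min at room temperature, follows 16 h co-exposure at 37 C of compound and the DNA-damaging agent 5-fluorouridine. Cells: HEK293T with ELG1-luciferase fusion, 2,000 per well, DMSO as vehicle.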

A short description of test [3]: Nrf2 qHTS screen for inhibitors: Validation (AID 493153; active means well fitted inhibition curve with a large enough effect in the main read-out, with a control signal flat, not every such curve was filed as active). Particulars: Potency: luciferase luminescence; viability change: measured here: cytotoxicity max response. An outline of the steps: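 Concentration-response on A549 ARE_Fluc reporter cells exposed 18-24 h at 37 C, 5% CO2. Cytotoxicity read first by CellTiter-Fluor fluorescence (Ex 405/Em 525), then Nrf2 inhibition by BugLite luminescence after 15 min.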
(qHTS replaces the single test concentration by a dilution series.)

A short description of test [4]: qHTS for Inhibitors of Cell Surface uPA Generation: Validation Assay (AID 493164).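 Further: RAW 264.7 macrophage cells exposed to compound for 18 h; 0% is about no effect.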 The procedure, abridged: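 ATP-Lite luminescence read-out: ATP remains high when uPA activity-dependent LF translocation into the cytoplasm is blocked. RAW 264.7 cells, 18 h compound exposure at 37 C; 7-point titration, 2.45 nM to 38.3 uM final.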
The target in test [5] is Peptidyl-prolyl cis-trans isomerase NIMA-interacting 1 (Homo sapiens) (UniProt Q13526). Description: qHTS Validation Assay to Find Inhibitors of Pin1 (AID 504536; active means well fitted inhibition curve with a large enough effect in the polarisation, with a control signal flat, not every such curve was filed as active; the % refers to the polarisation;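 further: 0% = full Pin1 enzyme wells and -100% = no-enzyme wells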). An outline of the steps:
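Fluorescence polarization competition: compounds (titration) displace HiFluor-488-labeled Pin1-1b peptide from Pin1 (0.3 uM final) in pH 7.5 HEPES buffer with DTT, 10 min at room temperature; %Activity normalized to no-enzyme wells, curves fitted.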

The target of test [6] is Phosphoglycerate kinase, glycosomal (Trypanosoma brucei brucei) (UniProt P07378). Kind of test: qHTS Validation Assay to Find Inhibitors of Phosphoglycerate Kinase (AID 504547).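 Further: control wells lack PGK and mark full inhibition.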 The procedure, abridged:
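In TEA buffer (100mM, pH 7.6) containing 5mM MgCl2 and 0.01% Tween-20, the GAPDH-coupled PGK reaction proceeded for 60 minutes at room temperature before a single luminescence reading using Kinase-Glo Plus.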

The target in test [7] is phosphoglycerate mutase (Leishmania major) (UniProt Q4Q090). Description: qHTS Validation Assay to Find Inhibitors of Phosphoglycerate Mutase (AID 504548).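 Further: end-point luminescence from Kinase-GloPlus after the PGAM reaction; series mostly up to about 58 µM; on the % scale 0 is the no-effect control and ±100 the full control effect.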 The procedure, abridged: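 Inhibition of L. major PGAM was assessed by Kinase-GloPlus luminescence following a 45-minute room-temperature reaction with enzyme at 1.25nM final.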
Test [8] has as its target Ubiquitin carboxyl-terminal hydrolase 1 (Homo sapiens) (UniProt O94782). Description: Inhibitors of USP1/UAF1: Pilot qHTS (AID 504865).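 Further: rhodamine fluorescence freed from ubiquitin-rhodamine substrate followed over time; top concentration of the series differs between compounds; on the % scale 0 is the no-effect control and ±100 the full control effect; nearly all actives have a fitted effect of over 35% in size.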 An outline of the steps: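 USP1/UAF1 complex at 1 nM preincubated 15 min at room temperature with compound, then Ub-Rho substrate added at 150 nM final. Fluorescence (480/540 nm) read kinetically in 50 mM HEPES pH 7.8, 0.5 mM EDTA, 1 mM TCEP, 0.1 mg/ml BSA, 0.01% Tween-20.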

Test [9] in a line: qHTS for Inhibitors of ATXN expression: Validation (AID 588378). Further: series mostly up to about 57 µM; on the % scale 0 is the no-effect control and ±100 the full control effect; nearly all actives have a fitted effect of over 75% in size. An outline of the steps:
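HEK293 cells carrying ATXN2-firefly luciferase reporter, treated with compound 24 h at 37 °C. Viability read first by CellTiter-Fluor (405/525 nm), then reporter expression by Bright-Glo luminescence; controls were a known ATXN2 expression inhibitor and a luciferase inhibitor.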

Test [10] has as its target Thyrotropin-releasing hormone receptor (Homo sapiens) (UniProt P34981). Description: qHTS for Small Molecule Agonists and Allosteric Enhancers of Human TRH Receptor: Validation Screen for Agonists (AID 493127;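 active means calcium activation more than 3 SD above the typical response in the agonist read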;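 further: intracellular calcium rise by fluo-8 fluorescence before TRH EC20 addition; 0% is about no effect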). Particulars: TRH receptor agonist cell assay; at 2 µM; stronger effect = higher value. An outline of the steps: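 Compound-evoked intracellular calcium release in fluo-8-loaded TRHR cells, read kinetically on FDSS (Ex 480/Em 530, 1 s/cycle) after 23 nL pintool transfer. Agonist phase preceded 10 nM TRH EC20 addition.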

For test [11], the target named is Galactokinase (Homo sapiens) (UniProt P51570). Description: qHTS Validation Assay for Inhibitors of Human Galactokinase (GALK) (AID 493189). Further: 0% is about no effect. An outline of the steps: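 GALK (5 nM) with 35 uM ATP and 100 uM galactose in HEPES pH 8.0 with MgCl2, NaCl, DTT and BSA. Reaction ran 1 h at room temperature. Residual ATP read by Kinase-Glo Plus luminescence.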
Test [12] in a line: Validation screen for small molecules that induce DNA re-replication in SW480 colon adenocarcinoma cells (AID 504364). Further: 0% is about no effect. An outline of the steps:
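Image-based DNA content read-out: Hoechst stain 40 min, total nuclear fluorescence intensity (ex 405 nm, em 500-530 nm) after 48 h compound exposure of 250 SW480 cells/well at 37 C, 5% CO2, versus DMSO vehicle.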

The target of test [13] is DNA dC->dU-editing enzyme APOBEC-3G (Homo sapiens) (UniProt Q9HC16). Kind of test: qHTS for inhibitors of Vif-A3G interactions: Validation (AID 588379). Further: 0% is about no effect. The procedure, abridged:
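Yellow fluorescence (Ex 488, Em 500-530) of Vif-coexpressing HeLa A3G-eYFP cells, scanned by Acumen cytometer, reports blocked A3G degradation. Cells plated at 700/well overnight at 37 deg C before compound addition, then a further overnight compound incubation at 37 deg C.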

A short description of test [14]: qHTS for Inhibitors of ATXN expression: Validation of Cytotoxic Assay (AID 588349). Further: on the % scale 0 is the no-effect control and ±100 the full control effect. The procedure, abridged: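 Cytotoxicity counter-screen: ATP-based luminescent viability (CellTiter Glo) after 72 hr exposure of HEK293 cells to a compound titration at 37 degrees C.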
Test [15] deals with Estrogen receptor (Homo sapiens) (UniProt P03372). Description: qHTS assay for small molecule antagonists of estrogen receptor alpha signaling (AID 588513; active means well fitted curve in the direction sought with a large enough effect in the signal ratio, with a control signal flat, not every such curve was filed as active; the % refers to the signal ratio; further: on the % scale 0 is the no-effect control and ±100 the full control effect). The procedure, abridged:
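ER-alpha-UAS-bla GripTite HEK 293 cells in 2% charcoal/dextran-treated FBS medium; compounds titrated (1:2, duplicate), then stimulated with 0.5 nM 17-beta-estradiol for 18 h at 37C. CCF4 beta-lactamase fluorescence; Hill-fit IC50 and efficacy.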

Test [16] has as its target Bile acid receptor (Homo sapiens) (UniProt Q96RI1). Description: qHTS assay for small molecule antagonists of farnesoid X receptor signaling (AID 588526; calls by dose curve; further: on the % scale 0 is the no-effect control and ±100 the full control effect). The procedure, abridged: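 Concentration-response titrations were fitted to the Hill equation for half-maximal inhibition and maximal response, with data normalised to 50 uM chenodeoxycholic acid and DMSO control wells. Cells: FXR-UAS-bla HEK293T, dialyzed FBS.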

This note sets out measurements from PubChem BioAssay (NCATS).

Inconclusive results are not listed. Calls of active or inactive are those of the source. Unless noted, the call rests on the fitted dose curve; in most records, active means well fitted curve in the direction sought with a large enough effect; inconclusive means small, poorly fitted or top-dose-only effect, or another doubt; inactive means no such curve, though single readings can be large; an effect the other way counts as inactive or inconclusive.

Sequence of Ubiquitin carboxyl-terminal hydrolase 1 (Homo sapiens) (O94782 whole entry, looked up): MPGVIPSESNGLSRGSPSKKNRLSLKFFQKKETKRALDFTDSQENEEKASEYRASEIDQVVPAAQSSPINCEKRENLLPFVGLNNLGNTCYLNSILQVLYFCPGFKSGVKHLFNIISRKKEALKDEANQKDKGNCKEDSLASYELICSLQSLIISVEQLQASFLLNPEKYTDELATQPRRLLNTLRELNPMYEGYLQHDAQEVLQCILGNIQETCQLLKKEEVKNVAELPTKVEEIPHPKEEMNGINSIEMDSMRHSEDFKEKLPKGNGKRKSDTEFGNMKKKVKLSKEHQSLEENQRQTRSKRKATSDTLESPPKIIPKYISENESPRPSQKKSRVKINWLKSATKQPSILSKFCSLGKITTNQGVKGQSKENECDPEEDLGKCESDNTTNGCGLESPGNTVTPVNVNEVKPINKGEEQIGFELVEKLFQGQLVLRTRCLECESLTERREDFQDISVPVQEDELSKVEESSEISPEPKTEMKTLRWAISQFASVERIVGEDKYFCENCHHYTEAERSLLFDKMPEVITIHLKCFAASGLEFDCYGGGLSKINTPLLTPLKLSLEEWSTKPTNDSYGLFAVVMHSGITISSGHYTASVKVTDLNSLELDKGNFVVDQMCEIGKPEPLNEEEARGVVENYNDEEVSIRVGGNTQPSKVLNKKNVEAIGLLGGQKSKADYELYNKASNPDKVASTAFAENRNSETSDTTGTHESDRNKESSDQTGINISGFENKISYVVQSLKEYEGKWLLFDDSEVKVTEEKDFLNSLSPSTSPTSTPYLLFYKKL
Sequence of phosphoglycerate mutase (Leishmania major) (Q4Q090 1-553): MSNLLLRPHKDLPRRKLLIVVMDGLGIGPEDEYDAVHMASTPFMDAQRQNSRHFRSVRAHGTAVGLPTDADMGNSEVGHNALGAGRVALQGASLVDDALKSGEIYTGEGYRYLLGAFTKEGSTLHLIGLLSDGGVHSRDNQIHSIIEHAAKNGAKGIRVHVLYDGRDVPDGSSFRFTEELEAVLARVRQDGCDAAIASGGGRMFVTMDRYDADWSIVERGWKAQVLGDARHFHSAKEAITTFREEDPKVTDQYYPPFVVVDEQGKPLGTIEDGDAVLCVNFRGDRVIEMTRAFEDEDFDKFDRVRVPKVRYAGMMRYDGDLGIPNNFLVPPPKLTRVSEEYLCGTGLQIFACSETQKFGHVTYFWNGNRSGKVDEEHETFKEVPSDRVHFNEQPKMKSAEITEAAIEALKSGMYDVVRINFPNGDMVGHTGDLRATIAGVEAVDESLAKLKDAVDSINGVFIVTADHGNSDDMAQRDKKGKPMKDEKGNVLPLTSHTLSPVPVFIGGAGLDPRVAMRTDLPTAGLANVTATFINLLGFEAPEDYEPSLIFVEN
Sequence of Galactokinase (Homo sapiens) (P51570 whole entry, looked up): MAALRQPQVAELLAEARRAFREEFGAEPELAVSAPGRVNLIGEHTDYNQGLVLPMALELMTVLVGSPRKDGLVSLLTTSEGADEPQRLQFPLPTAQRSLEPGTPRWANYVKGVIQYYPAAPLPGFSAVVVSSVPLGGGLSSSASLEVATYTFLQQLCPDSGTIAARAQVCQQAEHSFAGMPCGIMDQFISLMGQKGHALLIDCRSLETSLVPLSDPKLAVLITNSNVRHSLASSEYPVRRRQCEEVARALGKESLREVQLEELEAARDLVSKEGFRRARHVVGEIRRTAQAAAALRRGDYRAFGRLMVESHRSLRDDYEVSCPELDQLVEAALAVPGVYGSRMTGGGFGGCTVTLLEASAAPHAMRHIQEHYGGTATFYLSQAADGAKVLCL
Sequence of Phosphoglycerate kinase, glycosomal (Trypanosoma brucei brucei) (P07378 whole entry, looked up): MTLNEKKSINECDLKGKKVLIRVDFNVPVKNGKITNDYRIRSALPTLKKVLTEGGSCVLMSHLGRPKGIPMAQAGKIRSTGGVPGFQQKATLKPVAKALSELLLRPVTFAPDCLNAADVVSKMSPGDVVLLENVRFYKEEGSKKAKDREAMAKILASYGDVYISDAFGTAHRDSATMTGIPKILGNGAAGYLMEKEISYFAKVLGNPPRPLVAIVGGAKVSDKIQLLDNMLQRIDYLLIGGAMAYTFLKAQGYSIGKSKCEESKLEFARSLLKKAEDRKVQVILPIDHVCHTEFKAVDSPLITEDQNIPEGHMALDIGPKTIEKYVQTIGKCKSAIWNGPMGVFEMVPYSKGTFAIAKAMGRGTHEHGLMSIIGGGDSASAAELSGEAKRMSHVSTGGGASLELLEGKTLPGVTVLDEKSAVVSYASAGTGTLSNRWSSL
Sequence of Thyrotropin-releasing hormone receptor (Homo sapiens) (P34981 whole entry, looked up): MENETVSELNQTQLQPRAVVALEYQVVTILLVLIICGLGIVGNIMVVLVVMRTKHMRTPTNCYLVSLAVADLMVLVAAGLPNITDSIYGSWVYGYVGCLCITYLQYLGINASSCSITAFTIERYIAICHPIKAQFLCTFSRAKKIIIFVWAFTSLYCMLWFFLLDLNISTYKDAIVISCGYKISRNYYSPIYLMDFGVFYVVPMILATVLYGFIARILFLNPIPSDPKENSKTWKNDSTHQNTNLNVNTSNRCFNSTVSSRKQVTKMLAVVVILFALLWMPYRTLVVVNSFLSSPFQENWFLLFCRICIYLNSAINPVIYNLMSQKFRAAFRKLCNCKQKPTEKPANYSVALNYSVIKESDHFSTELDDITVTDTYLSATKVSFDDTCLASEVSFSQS
Sequence of ATPase family AAA domain-containing protein 5 (Homo sapiens) (Q96QE3 whole entry, looked up, the tested form may be a part): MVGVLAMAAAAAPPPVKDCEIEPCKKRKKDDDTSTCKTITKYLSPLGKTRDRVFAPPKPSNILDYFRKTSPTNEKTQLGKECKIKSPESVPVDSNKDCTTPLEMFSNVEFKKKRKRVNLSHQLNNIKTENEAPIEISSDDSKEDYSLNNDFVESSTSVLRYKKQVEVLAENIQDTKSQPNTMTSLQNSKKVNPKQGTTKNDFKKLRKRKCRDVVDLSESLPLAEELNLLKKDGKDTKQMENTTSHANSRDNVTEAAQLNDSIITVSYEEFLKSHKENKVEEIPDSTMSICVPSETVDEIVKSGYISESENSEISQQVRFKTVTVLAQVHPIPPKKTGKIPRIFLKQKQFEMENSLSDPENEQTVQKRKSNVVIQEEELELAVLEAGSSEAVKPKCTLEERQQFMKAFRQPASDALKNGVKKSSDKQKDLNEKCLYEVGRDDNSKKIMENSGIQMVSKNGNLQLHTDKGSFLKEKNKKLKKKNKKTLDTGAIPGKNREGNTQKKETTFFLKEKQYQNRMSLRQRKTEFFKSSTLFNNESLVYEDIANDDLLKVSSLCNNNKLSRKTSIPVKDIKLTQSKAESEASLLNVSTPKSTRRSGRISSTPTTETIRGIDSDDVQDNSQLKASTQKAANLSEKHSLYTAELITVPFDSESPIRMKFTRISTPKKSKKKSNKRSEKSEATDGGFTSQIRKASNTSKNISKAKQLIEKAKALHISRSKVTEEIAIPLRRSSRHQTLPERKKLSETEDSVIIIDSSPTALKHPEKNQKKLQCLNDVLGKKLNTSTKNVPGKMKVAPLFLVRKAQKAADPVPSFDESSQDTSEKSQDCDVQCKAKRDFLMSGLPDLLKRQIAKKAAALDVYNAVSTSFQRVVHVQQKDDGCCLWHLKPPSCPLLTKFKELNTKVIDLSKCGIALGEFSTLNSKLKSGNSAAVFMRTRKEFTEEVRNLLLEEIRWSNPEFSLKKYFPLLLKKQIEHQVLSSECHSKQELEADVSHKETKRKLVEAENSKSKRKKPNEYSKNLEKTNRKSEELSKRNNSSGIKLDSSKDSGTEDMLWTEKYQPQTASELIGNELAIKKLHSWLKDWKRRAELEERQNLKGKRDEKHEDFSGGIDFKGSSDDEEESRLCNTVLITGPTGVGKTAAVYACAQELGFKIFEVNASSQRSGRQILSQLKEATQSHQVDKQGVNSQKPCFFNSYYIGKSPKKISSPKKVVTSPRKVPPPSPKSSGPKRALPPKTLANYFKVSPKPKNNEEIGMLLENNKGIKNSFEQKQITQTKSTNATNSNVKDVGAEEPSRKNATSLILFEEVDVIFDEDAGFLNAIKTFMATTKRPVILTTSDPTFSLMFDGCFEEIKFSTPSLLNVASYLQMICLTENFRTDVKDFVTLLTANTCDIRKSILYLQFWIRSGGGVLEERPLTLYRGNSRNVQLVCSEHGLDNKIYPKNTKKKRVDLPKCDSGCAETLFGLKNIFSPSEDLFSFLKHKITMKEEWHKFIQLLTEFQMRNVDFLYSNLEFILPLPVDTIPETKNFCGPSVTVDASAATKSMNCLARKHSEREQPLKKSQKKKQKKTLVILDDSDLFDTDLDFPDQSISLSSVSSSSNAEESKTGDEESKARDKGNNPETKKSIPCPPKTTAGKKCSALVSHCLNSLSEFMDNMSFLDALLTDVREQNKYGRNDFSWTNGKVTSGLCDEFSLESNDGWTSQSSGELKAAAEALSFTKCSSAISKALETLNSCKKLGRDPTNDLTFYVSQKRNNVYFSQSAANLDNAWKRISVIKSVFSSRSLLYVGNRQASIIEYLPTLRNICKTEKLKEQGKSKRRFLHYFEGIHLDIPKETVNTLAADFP
Sequence of DNA dC->dU-editing enzyme APOBEC-3G (Homo sapiens) (Q9HC16 whole entry, looked up): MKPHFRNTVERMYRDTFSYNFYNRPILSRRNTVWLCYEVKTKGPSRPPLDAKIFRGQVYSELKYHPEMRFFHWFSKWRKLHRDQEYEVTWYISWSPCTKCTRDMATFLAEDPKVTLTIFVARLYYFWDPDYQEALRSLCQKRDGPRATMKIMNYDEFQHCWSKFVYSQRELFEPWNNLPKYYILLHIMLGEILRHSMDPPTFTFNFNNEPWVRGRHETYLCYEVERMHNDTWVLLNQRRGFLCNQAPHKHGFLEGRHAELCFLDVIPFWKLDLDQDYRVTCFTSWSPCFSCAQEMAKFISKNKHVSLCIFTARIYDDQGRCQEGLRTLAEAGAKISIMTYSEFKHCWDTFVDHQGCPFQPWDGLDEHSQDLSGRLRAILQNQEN
Sequence of Peptidyl-prolyl cis-trans isomerase NIMA-interacting 1 (Homo sapiens) (Q13526 whole entry, looked up): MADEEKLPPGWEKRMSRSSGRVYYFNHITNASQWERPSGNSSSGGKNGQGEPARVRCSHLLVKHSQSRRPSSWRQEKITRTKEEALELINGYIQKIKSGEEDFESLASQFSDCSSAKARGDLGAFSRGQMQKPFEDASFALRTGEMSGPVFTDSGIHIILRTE

As to `COc1cc2nc(N(C)CCCNC(=O)C3CCCO3)nc(N)c2cc1OC` (stereo unspecified), the Potency entry in [1], in test [2], in test [3], in [5], in test [6] and in test [8] was “inactive” throughout. Besides, in [9], the Potency entry is “inactive”. The viability change in [3] is -7.87%. Further, the outcome in test [4] and in [7] was inactive.
For the compound `CN1CCN(C2=Nc3cc(Cl)ccc3Nc3ccccc32)CC1`, the Potency result in test [1], in test [3], in test [11], in test [12] and in test [8] was “inactive” each time. Further, the activation in test [10] is 3.31% (inactive). Further, in [3], the viability change was -10.5%. Besides, the result in test [4], in [7] and in test [13] was inactive.
As for `CC(C)C(=O)Nc1ccc([N+](=O)[O-])c(C(F)(F)F)c1`, the Potency entry in test [2], in [11], in test [12], in [6], in test [8] and in [16] was “inactive” throughout. The activation in test [10] was -0.438% (inactive). Further, the compound was classed as inactive in test [4], in test [7], in [14] and in test [15].
As to `Cn1c(=O)c2c(ncn2C)n(C)c1=O`, the Potency entry in [1], in [2], in test [3], in [12], in [8] and in test [9] was “inactive” each time. Besides, in [3], the viability change is -2.67%. Further, the call in [4], in test [14] and in [13] was inactive.
For `CN1CCN(CCCN2c3ccccc3Sc3ccc(Cl)cc32)CC1`, the Potency result in test [1], in test [2], in test [11], in [5] and in test [6] was “inactive” in each case. Moreover, the compound was classed as inactive in [4] and in [7].
As to `CCCCc1oc2ccccc2c1C(=O)c1cc(I)c(OCCN(CC)CC)c(I)c1`, the Potency entry in [1], in test [3], in [11] and in test [12] was “inactive” in each case. Moreover, the activation in test [10] was 1.56% (inactive). In [3], the viability change came to 8.23%. Moreover, the outcome in [7] was inactive.
Turning to `O=C(c1ccc(OCCN2CCCCC2)cc1)c1c(-c2ccc(O)cc2)sc2cc(O)ccc12`, the Potency entry in [1], in test [11], in test [12], in [6] and in test [8] was “inactive” in each case. Moreover, the compound was called inactive in test [4] and in [7].
Take `O=C(Nc1ccc([N+](=O)[O-])cc1Cl)c1cc(Cl)ccc1O`: the Potency entry in [1], in [11], in test [6], in [8] and in test [9] was “inactive” each time. For the same compound, the compound was called inactive in test [4] and in test [7].
In the case of `CC(COc1ccccc1)N(CCCl)Cc1ccccc1` (stereo unspecified), the Potency result in test [1], in test [2], in test [11], in [12] and in [9] was “inactive” throughout. In addition, the compound was called inactive in [4] and in test [7].
